Results from the supplement of paper PMC4466140.

Molecular target: AgAbp1
Test: SPOT peptide array binding signal intensity (averaged, normalized) (arbitrary units (background-subtracted, floor 0; scale differs between SH3 domains)); higher = stronger binding of the SH3 domain to the peptide
Procedure: (§1)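 GST-tagged SH3 domains from S. cerevisiae (Sc), A. gossypii (Ag), C. albicans (Ca) and S. pombe (Sp) were incubated at 10 ug/ml overnight at 4 C on cellulose SPOT membranes carrying 292 synthetic 15-mer peptides mined from the S. cerevisiae proteome (cysteines replaced by serines). Binding was detected with anti-GST antibody, HRP secondary and chemiluminescence, quantified with Genespotter, and reported as normalized spot intensities averaged over biological replicates.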

Binder	SPOT peptide array binding signal intensity
RSRRSSFAYPQQVAI	22

Molecular target: AgBbc1
Test: as above
Procedure: as §1

Binder	SPOT peptide array binding signal intensity
RSRRSSFAYPQQVAI	64

Molecular target: AgBem1-D1
Test: as above
Procedure: as §1

Binder	SPOT peptide array binding signal intensity
RSRRSSFAYPQQVAI	91.5

Molecular target: AgBzz1-D1
Test: as above
Procedure: as §1

Binder	SPOT peptide array binding signal intensity
RSRRSSFAYPQQVAI	32

Molecular target: AgBzz1-D2
Test: as above
Procedure: as §1

Binder	SPOT peptide array binding signal intensity
RSRRSSFAYPQQVAI	50.5

Molecular target: AgCyk3
Test: as above
Procedure: as §1

Binder	SPOT peptide array binding signal intensity
RSRRSSFAYPQQVAI	1

Molecular target: AgFus1
Test: as above
Procedure: as §1

Binder	SPOT peptide array binding signal intensity
RSRRSSFAYPQQVAI	200

Molecular target: AgHof1
Test: as above
Procedure: as §1

Binder	SPOT peptide array binding signal intensity
RSRRSSFAYPQQVAI	33.5

Molecular target: AgHse1
Test: as above
Procedure: as §1

Binder	SPOT peptide array binding signal intensity
RSRRSSFAYPQQVAI	254

Molecular target: AgLsb1
Test: as above
Procedure: as §1

Binder	SPOT peptide array binding signal intensity
RSRRSSFAYPQQVAI	2.5

Molecular target: AgLsb4
Test: as above
Procedure: as §1

Binder	SPOT peptide array binding signal intensity
RSRRSSFAYPQQVAI	39.5

Molecular target: AgMyo5
Test: as above
Procedure: as §1

Binder	SPOT peptide array binding signal intensity
RSRRSSFAYPQQVAI	6.25

Molecular target: AgNbp2
Test: as above
Procedure: as §1

Binder	SPOT peptide array binding signal intensity
RSRRSSFAYPQQVAI	39

Molecular target: AgRvs167
Test: as above
Procedure: as §1

Binder	SPOT peptide array binding signal intensity
RSRRSSFAYPQQVAI	2.33

Molecular target: AgSho1
Test: as above
Procedure: as §1

Binder	SPOT peptide array binding signal intensity
RSRRSSFAYPQQVAI	9

Molecular target: AgSla1-D1-D2
Test: as above
Procedure: as §1

Binder	SPOT peptide array binding signal intensity
RSRRSSFAYPQQVAI	63.5

Molecular target: AgSla1-D3
Test: as above
Procedure: as §1

Binder	SPOT peptide array binding signal intensity
RSRRSSFAYPQQVAI	4.5

Molecular target: CaAbp1-D1
Test: as above
Procedure: as §1

Binder	SPOT peptide array binding signal intensity
RSRRSSFAYPQQVAI	170

Molecular target: CaAbp1-D2
Test: as above
Procedure: as §1

Binder	SPOT peptide array binding signal intensity
RSRRSSFAYPQQVAI	152

Molecular target: CaBbc1
Test: as above
Procedure: as §1

Binder	SPOT peptide array binding signal intensity
RSRRSSFAYPQQVAI	258

Molecular target: CaBem1-D1
Test: as above
Procedure: as §1

Binder	SPOT peptide array binding signal intensity
RSRRSSFAYPQQVAI	20.5

Molecular target: CaBzz1-D1
Test: as above
Procedure: as §1

Binder	SPOT peptide array binding signal intensity
RSRRSSFAYPQQVAI	84.5

Molecular target: CaBzz1-D2
Test: as above
Procedure: as §1

Binder	SPOT peptide array binding signal intensity
RSRRSSFAYPQQVAI	102

Molecular target: CaCyk3
Test: as above
Procedure: as §1

Binder	SPOT peptide array binding signal intensity
RSRRSSFAYPQQVAI	9

Molecular target: CaFus1
Test: as above
Procedure: as §1

Binder	SPOT peptide array binding signal intensity
RSRRSSFAYPQQVAI	262

Molecular target: CaHof1
Test: as above
Procedure: as §1

Binder	SPOT peptide array binding signal intensity
RSRRSSFAYPQQVAI	≤ 0

Molecular target: CaHse1
Test: as above
Procedure: as §1

Binder	SPOT peptide array binding signal intensity
RSRRSSFAYPQQVAI	4.5

Molecular target: CaLsb1
Test: as above
Procedure: as §1

Binder	SPOT peptide array binding signal intensity
RSRRSSFAYPQQVAI	1.5

Molecular target: CaLsb4
Test: as above
Procedure: as §1

Binder	SPOT peptide array binding signal intensity
RSRRSSFAYPQQVAI	70.5

Molecular target: CaMyo5
Test: as above
Procedure: as §1

Binder	SPOT peptide array binding signal intensity
RSRRSSFAYPQQVAI	7.25

Molecular target: CaNbp2
Test: as above
Procedure: as §1

Binder	SPOT peptide array binding signal intensity
RSRRSSFAYPQQVAI	130

Molecular target: CaRvs167
Test: as above
Procedure: as §1

Binder	SPOT peptide array binding signal intensity
RSRRSSFAYPQQVAI	5.67

Molecular target: CaRvs167-3
Test: as above
Procedure: as §1

Binder	SPOT peptide array binding signal intensity
RSRRSSFAYPQQVAI	13.5

Molecular target: CaSho1
Test: as above
Procedure: as §1

Binder	SPOT peptide array binding signal intensity
RSRRSSFAYPQQVAI	66.5

Molecular target: CaSla1-D1-D2
Test: as above
Procedure: as §1

Binder	SPOT peptide array binding signal intensity
RSRRSSFAYPQQVAI	55

Molecular target: CaSla1-D3
Test: as above
Procedure: as §1

Binder	SPOT peptide array binding signal intensity
RSRRSSFAYPQQVAI	2.25

Molecular target: ScAbp1
Test: as above
Procedure: as §1

Binder	SPOT peptide array binding signal intensity
RSRRSSFAYPQQVAI	27.5

Molecular target: ScBbc1
Test: as above
Procedure: as §1

Binder	SPOT peptide array binding signal intensity
RSRRSSFAYPQQVAI	24.5

Molecular target: ScBem1-D1
Test: as above
Procedure: as §1

Binder	SPOT peptide array binding signal intensity
RSRRSSFAYPQQVAI	79.5

Molecular target: ScBzz1-D1
Test: as above
Procedure: as §1

Binder	SPOT peptide array binding signal intensity
RSRRSSFAYPQQVAI	37

Molecular target: ScBzz1-D2
Test: as above
Procedure: as §1

Binder	SPOT peptide array binding signal intensity
RSRRSSFAYPQQVAI	28

Molecular target: ScCyk3
Test: as above
Procedure: as §1

Binder	SPOT peptide array binding signal intensity
RSRRSSFAYPQQVAI	69

Molecular target: ScFus1
Test: as above
Procedure: as §1

Binder	SPOT peptide array binding signal intensity
RSRRSSFAYPQQVAI	157

Molecular target: ScHof1
Test: as above
Procedure: as §1

Binder	SPOT peptide array binding signal intensity
RSRRSSFAYPQQVAI	0.5

Molecular target: ScHse1
Test: as above
Procedure: as §1

Binder	SPOT peptide array binding signal intensity
RSRRSSFAYPQQVAI	644

Molecular target: ScLsb1
Test: as above
Procedure: as §1

Binder	SPOT peptide array binding signal intensity
RSRRSSFAYPQQVAI	1

Molecular target: ScLsb2
Test: as above
Procedure: as §1

Binder	SPOT peptide array binding signal intensity
RSRRSSFAYPQQVAI	7.5

Molecular target: ScLsb3
Test: as above
Procedure: as §1

Binder	SPOT peptide array binding signal intensity
RSRRSSFAYPQQVAI	59

Molecular target: ScLsb4
Test: as above
Procedure: as §1

Binder	SPOT peptide array binding signal intensity
RSRRSSFAYPQQVAI	24.5

Molecular target: ScMyo3
Test: as above
Procedure: as §1

Binder	SPOT peptide array binding signal intensity
RSRRSSFAYPQQVAI	3.5

Molecular target: ScMyo5
Test: as above
Procedure: as §1

Binder	SPOT peptide array binding signal intensity
RSRRSSFAYPQQVAI	8.5

Molecular target: ScNbp2
Test: as above
Procedure: as §1

Binder	SPOT peptide array binding signal intensity
RSRRSSFAYPQQVAI	141

Molecular target: ScPex13
Test: as above
Procedure: as §1

Binder	SPOT peptide array binding signal intensity
RSRRSSFAYPQQVAI	10

Molecular target: ScRvs167
Test: as above
Procedure: as §1

Binder	SPOT peptide array binding signal intensity
RSRRSSFAYPQQVAI	8.33

Molecular target: ScSho1
Test: as above
Procedure: as §1

Binder	SPOT peptide array binding signal intensity
RSRRSSFAYPQQVAI	304

Molecular target: ScSla1-D1-D2
Test: as above
Procedure: as §1

Binder	SPOT peptide array binding signal intensity
RSRRSSFAYPQQVAI	339

Molecular target: ScSla1-D3
Test: as above
Procedure: as §1

Binder	SPOT peptide array binding signal intensity
RSRRSSFAYPQQVAI	20.2

Molecular target: SpAbp1-D1
Test: as above
Procedure: as §1

Binder	SPOT peptide array binding signal intensity
RSRRSSFAYPQQVAI	36

Molecular target: SpBbc1
Test: as above
Procedure: as §1

Binder	SPOT peptide array binding signal intensity
RSRRSSFAYPQQVAI	3.5

Molecular target: SpBzz1-D1
Test: as above
Procedure: as §1

Binder	SPOT peptide array binding signal intensity
RSRRSSFAYPQQVAI	169

Molecular target: SpBzz1-D2
Test: as above
Procedure: as §1

Binder	SPOT peptide array binding signal intensity
RSRRSSFAYPQQVAI	≤ 0

Molecular target: SpCyk3
Test: as above
Procedure: as §1

Binder	SPOT peptide array binding signal intensity
RSRRSSFAYPQQVAI	1.5

Molecular target: SpHof1
Test: as above
Procedure: as §1

Binder	SPOT peptide array binding signal intensity
RSRRSSFAYPQQVAI	93.5

Molecular target: SpHof1-2
Test: as above
Procedure: as §1

Binder	SPOT peptide array binding signal intensity
RSRRSSFAYPQQVAI	13

Molecular target: SpHof1-3
Test: as above
Procedure: as §1

Binder	SPOT peptide array binding signal intensity
RSRRSSFAYPQQVAI	203

Molecular target: SpHse1
Test: as above
Procedure: as §1

Binder	SPOT peptide array binding signal intensity
RSRRSSFAYPQQVAI	168

Molecular target: SpLsb1
Test: as above
Procedure: as §1

Binder	SPOT peptide array binding signal intensity
RSRRSSFAYPQQVAI	7.75

Molecular target: SpLsb4
Test: as above
Procedure: as §1

Binder	SPOT peptide array binding signal intensity
RSRRSSFAYPQQVAI	59

Molecular target: SpMyo1
Test: as above
Procedure: as §1

Binder	SPOT peptide array binding signal intensity
RSRRSSFAYPQQVAI	6.75

Molecular target: SpNbp2
Test: as above
Procedure: as §1

Binder	SPOT peptide array binding signal intensity
RSRRSSFAYPQQVAI	91

Molecular target: SpPex13
Test: as above
Procedure: as §1

Binder	SPOT peptide array binding signal intensity
RSRRSSFAYPQQVAI	17

Molecular target: SpRvs167
Test: as above
Procedure: as §1

Binder	SPOT peptide array binding signal intensity
RSRRSSFAYPQQVAI	8.83

Molecular target: SpSla1-D1-D2
Test: as above
Procedure: as §1

Binder	SPOT peptide array binding signal intensity
RSRRSSFAYPQQVAI	3

Molecular target: SpSla1-D3
Test: as above
Procedure: as §1

Binder	SPOT peptide array binding signal intensity
RSRRSSFAYPQQVAI	10
